# Measured values taken from paper PMC7862700, “An all-to-all approach to the identification of sequence-specific readers for epigenetic DNA modifications on cytosine”.
# Assays:
# Assay in all cases: DAPPL (digital affinity profiling via proximity ligation, sequencing); 10 mM Tris-HCl pH 7.5, 50 mM NaCl, 1 mM DTT, 4% glycerol, room temperature, 30 min; GST-TFs on glutathione beads, 16-mer random dsDNA library, 0.1% formaldehyde crosslink after washing; high values mean tight binding
# FLI1 = target: T1, FLI1 (Homo sapiens, UniProt Q01543 1-452); details: protein: recombinant; tags: N-terminal GST; dsDNA, one strand shown
# T1 sequence: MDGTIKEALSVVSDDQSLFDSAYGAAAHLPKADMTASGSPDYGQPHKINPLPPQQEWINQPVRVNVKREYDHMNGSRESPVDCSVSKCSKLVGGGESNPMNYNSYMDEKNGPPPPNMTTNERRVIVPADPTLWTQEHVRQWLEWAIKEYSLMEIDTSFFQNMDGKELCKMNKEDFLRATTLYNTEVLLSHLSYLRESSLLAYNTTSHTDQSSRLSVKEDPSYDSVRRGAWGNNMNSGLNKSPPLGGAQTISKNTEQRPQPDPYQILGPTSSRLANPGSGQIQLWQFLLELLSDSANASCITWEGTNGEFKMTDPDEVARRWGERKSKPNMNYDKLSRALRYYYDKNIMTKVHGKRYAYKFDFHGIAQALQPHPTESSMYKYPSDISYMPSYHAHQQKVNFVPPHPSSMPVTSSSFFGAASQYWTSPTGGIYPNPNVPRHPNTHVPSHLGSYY
# In short: (§1)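 Human transcription factors fused to GST were expressed in yeast, captured on glutathione beads, given DNA barcodes and pooled with a GST-only negative control. Pools were incubated with 200 nmole of a 16-mer random double-stranded DNA library in Tris/NaCl/DTT/glycerol buffer at room temperature for 30 min. They were then washed, crosslinked with 0.1% formaldehyde, proximity-ligated (BsaI/T4 ligase, 1 h, 37 °C), PCR-amplified and sequenced on an Illumina NextSeq500. Binding signal is each 6-mer's read frequency for a factor divided by its frequency for the GST control.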
# ELK1 = target: T2, ELK1 (Homo sapiens, UniProt P19419 1-428); details: protein: recombinant; tags: N-terminal GST; dsDNA, one strand shown
# T2 sequence: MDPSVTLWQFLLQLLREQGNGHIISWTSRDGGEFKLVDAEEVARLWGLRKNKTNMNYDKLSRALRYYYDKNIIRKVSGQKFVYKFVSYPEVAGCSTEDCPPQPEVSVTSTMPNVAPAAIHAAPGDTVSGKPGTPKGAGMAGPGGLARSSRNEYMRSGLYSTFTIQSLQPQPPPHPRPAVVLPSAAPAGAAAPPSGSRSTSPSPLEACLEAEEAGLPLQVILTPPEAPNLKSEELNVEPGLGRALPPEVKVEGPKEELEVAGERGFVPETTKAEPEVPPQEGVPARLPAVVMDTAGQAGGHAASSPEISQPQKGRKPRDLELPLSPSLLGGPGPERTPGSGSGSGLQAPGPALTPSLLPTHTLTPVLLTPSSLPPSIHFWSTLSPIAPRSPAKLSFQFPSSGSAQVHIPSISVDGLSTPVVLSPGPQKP
# In short: as §1
# GABPA = target: T3, GABPA (Homo sapiens, UniProt Q06546 1-454); details: protein: recombinant; tags: N-terminal GST; dsDNA, one strand shown
# T3 sequence: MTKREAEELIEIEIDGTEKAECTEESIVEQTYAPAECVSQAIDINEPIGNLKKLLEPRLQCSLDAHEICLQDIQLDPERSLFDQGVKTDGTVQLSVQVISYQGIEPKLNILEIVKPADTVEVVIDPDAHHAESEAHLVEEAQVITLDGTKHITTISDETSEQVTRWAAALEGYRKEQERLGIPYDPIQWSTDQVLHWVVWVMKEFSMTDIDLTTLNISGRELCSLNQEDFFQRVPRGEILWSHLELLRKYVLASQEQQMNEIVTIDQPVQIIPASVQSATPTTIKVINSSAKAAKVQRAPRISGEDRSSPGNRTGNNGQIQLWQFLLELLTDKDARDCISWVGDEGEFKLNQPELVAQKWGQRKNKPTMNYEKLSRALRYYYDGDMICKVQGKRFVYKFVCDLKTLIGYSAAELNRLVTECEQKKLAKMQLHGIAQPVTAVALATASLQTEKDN
# In short: as §1
# ERG = target: T4, ERG (Homo sapiens, UniProt P11308 1-479); details: protein: recombinant; tags: N-terminal GST; dsDNA, one strand shown
# T4 sequence: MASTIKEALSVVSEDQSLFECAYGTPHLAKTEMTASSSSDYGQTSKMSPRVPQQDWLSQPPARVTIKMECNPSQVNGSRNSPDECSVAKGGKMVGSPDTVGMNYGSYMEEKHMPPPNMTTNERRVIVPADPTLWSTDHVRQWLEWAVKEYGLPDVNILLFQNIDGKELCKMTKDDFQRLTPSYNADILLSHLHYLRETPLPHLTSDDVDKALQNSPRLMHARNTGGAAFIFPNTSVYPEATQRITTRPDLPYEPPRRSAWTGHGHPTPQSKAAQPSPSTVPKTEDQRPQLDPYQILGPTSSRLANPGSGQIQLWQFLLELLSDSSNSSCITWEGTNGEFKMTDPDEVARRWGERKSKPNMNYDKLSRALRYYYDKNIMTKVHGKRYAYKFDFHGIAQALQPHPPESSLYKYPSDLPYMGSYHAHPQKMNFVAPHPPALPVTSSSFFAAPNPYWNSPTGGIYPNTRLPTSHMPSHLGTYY
# In short: as §1
# ELF1 = ELF1 (Homo sapiens, UniProt P32519 1-619); details: protein: recombinant; tags: N-terminal GST; dsDNA, one strand shown
# In short: as §1
# EHF = target: T5, EHF (Homo sapiens, UniProt Q9NZC4 1-300); details: protein: recombinant; tags: N-terminal GST; dsDNA, one strand shown
# T5 sequence: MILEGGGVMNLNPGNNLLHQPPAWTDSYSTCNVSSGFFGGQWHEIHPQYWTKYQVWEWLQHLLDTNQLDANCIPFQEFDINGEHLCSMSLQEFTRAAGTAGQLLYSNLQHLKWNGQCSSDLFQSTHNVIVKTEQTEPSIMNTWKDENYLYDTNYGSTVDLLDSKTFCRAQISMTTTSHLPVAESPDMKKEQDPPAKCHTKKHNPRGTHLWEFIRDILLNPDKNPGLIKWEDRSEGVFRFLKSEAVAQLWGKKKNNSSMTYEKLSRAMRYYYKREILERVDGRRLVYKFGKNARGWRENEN
# In short: as §1
# SPI1 = SPI1 (Homo sapiens, UniProt P17947 1-270); details: protein: recombinant; tags: N-terminal GST; dsDNA, one strand shown
# In short: as §1
# SPIB = SPIB (Homo sapiens, UniProt Q01892 1-262); details: protein: recombinant; tags: N-terminal GST; dsDNA, one strand shown
# In short: as §1
# ELK3 = target: T6, ELK3 (Homo sapiens, UniProt P41970 1-407); details: protein: recombinant; tags: N-terminal GST; dsDNA, one strand shown
# T6 sequence: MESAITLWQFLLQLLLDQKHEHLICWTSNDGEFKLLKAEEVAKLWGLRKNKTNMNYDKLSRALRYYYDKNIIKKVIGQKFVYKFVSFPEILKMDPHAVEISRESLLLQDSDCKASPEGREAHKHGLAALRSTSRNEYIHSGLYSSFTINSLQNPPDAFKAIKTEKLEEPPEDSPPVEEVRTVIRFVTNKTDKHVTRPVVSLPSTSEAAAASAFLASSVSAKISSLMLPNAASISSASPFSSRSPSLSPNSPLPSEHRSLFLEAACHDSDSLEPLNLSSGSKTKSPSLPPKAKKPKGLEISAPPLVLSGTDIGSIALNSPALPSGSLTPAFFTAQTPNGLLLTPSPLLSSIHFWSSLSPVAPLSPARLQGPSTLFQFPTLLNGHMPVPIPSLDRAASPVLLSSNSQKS
# In short: as §1
# FEV = target: T7, FEV (Homo sapiens, UniProt Q99581 1-238); details: protein: recombinant; tags: N-terminal GST; dsDNA, one strand shown
# T7 sequence: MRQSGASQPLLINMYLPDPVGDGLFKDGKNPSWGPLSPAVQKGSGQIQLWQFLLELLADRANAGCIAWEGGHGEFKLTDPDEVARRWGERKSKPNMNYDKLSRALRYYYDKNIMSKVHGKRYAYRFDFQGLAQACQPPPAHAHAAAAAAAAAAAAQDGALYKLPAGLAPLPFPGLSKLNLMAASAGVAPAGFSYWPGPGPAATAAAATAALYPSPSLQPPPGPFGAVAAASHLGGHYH
# In short: as §1
# ETV5 = ETV5 (Homo sapiens, UniProt P41161 1-510); details: protein: recombinant; tags: N-terminal GST; dsDNA, one strand shown
# In short: as §1
# HSF1 = HSF1 (Homo sapiens, UniProt Q00613 1-529); details: protein: recombinant; tags: N-terminal GST; chain copies: 3; dsDNA, one strand shown
# In short: as §1
# SPIC = target: T8, SPIC (Homo sapiens, UniProt Q8N5J4 1-248); details: protein: recombinant; tags: N-terminal GST; dsDNA, one strand shown
# T8 sequence: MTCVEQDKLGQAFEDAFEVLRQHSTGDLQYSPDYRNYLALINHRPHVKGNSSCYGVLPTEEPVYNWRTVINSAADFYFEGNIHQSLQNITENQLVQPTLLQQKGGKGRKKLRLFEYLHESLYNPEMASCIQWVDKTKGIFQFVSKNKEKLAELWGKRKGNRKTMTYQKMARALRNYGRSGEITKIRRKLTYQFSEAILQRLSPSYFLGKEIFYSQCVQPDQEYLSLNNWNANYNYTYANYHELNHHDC
# In short: as §1
# ELF4 = ELF4 (Homo sapiens, UniProt Q99607 1-663); details: protein: recombinant; tags: N-terminal GST; dsDNA, one strand shown
# In short: as §1
# ELK4 = target: T9, ELK4 (Homo sapiens, UniProt P28324-2 1-405); details: protein: recombinant; tags: N-terminal GST; dsDNA, one strand shown
# T9 sequence: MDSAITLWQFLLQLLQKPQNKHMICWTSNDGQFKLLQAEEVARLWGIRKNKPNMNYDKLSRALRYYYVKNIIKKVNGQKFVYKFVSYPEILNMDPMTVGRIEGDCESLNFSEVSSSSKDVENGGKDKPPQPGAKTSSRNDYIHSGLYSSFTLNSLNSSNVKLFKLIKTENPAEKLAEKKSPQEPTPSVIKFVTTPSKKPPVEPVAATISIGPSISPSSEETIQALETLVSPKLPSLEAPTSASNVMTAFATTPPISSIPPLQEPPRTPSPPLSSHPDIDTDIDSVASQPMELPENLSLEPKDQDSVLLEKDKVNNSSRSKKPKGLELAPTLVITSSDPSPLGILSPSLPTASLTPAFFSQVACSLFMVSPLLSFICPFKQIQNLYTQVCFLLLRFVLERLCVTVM
# In short: as §1
# ETV2 = target: T10, ETV2 (Homo sapiens, UniProt O00321 1-342); details: protein: recombinant; tags: N-terminal GST; dsDNA, one strand shown
# T10 sequence: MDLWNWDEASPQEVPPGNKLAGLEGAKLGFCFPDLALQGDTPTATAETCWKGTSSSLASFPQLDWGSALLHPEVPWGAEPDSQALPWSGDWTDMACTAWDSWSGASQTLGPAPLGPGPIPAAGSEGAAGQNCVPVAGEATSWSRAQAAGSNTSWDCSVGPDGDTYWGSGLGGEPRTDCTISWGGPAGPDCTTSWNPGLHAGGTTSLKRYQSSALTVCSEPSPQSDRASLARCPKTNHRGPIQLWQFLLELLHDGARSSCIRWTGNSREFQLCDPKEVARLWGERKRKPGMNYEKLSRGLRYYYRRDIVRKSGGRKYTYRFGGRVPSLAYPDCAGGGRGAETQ
# In short: as §1
# ELF3 = target: T11, ELF3 (Homo sapiens, UniProt P78545 1-371); details: protein: recombinant; tags: N-terminal GST; dsDNA, one strand shown
# T11 sequence: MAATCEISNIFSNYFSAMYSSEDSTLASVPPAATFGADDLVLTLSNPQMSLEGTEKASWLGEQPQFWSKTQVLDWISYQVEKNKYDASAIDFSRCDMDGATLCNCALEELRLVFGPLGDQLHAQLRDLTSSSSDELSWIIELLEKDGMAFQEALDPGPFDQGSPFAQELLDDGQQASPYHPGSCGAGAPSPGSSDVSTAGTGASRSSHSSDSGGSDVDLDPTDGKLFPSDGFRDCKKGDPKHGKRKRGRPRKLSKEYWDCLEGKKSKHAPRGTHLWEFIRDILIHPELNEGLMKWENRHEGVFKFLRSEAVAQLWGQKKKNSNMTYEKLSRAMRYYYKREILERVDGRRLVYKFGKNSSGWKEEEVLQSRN
# In short: as §1
# CRX = CRX (Homo sapiens, UniProt O43186 1-299); details: protein: recombinant; tags: N-terminal GST; dsDNA, one strand shown
# In short: as §1
# ETV1 = ETV1 (Homo sapiens, UniProt P50549 1-477); details: protein: recombinant; tags: N-terminal GST; dsDNA, one strand shown
# In short: as §1
# Chain of SPIB (Q01892 whole entry): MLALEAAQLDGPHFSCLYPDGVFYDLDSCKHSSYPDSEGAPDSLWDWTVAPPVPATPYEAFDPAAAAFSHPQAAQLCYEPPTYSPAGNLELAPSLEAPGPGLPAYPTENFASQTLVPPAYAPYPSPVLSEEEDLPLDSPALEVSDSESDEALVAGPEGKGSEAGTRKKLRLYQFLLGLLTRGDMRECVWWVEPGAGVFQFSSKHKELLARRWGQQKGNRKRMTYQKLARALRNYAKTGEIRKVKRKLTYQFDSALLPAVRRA
# Chain of ELF1 (P32519 whole entry): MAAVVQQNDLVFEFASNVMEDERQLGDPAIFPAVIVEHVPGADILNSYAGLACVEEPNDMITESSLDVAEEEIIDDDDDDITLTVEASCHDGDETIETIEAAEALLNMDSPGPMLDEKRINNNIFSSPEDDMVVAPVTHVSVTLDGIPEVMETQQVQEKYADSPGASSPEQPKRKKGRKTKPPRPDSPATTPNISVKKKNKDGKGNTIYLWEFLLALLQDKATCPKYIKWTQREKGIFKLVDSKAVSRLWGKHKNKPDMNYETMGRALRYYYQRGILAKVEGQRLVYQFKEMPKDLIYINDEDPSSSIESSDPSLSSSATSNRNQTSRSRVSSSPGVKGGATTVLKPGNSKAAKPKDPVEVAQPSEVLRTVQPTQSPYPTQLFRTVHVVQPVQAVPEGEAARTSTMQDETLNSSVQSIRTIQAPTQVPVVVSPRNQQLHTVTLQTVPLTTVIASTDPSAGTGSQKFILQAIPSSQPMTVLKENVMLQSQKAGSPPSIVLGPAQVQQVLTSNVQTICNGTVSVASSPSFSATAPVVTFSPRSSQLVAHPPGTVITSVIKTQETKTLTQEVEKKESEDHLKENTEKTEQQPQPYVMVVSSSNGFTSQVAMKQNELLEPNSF
# Chain of CRX (O43186 whole entry): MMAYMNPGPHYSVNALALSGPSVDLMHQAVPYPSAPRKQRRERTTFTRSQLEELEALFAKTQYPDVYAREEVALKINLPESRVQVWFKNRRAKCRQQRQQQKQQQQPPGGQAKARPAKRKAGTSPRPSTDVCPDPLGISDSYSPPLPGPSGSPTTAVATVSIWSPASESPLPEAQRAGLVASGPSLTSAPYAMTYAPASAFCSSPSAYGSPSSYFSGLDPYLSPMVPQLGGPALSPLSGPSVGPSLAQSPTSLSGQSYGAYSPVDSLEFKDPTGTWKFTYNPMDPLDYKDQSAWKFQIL
# Chain of ETV1 (P50549 whole entry): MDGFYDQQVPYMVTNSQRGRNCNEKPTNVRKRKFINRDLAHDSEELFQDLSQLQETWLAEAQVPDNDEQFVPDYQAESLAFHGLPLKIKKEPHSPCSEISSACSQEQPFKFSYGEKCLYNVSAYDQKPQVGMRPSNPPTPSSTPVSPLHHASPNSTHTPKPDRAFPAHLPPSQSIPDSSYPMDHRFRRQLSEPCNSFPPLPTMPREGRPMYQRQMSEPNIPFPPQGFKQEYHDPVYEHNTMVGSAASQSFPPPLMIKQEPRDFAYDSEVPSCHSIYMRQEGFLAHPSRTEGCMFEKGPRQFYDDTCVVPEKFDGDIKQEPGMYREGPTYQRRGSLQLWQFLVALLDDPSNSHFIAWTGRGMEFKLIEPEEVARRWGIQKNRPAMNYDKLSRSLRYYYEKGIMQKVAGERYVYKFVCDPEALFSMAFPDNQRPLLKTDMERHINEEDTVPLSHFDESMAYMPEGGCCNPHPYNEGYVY
# Chain of ETV5 (P41161 whole entry): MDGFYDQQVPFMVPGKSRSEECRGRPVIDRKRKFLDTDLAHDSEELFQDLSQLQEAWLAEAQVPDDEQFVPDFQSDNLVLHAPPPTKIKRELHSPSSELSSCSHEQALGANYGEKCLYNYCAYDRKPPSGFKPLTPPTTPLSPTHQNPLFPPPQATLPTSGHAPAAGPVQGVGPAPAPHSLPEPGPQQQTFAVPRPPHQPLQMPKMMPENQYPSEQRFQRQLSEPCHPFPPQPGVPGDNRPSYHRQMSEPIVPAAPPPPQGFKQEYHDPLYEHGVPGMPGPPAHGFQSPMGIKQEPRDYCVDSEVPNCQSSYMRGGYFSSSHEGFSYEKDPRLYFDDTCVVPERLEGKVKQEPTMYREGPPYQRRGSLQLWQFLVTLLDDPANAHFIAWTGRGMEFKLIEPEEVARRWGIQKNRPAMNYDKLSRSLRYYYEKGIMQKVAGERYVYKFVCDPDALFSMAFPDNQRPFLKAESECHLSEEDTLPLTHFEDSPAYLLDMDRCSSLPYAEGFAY
# Chain of HSF1 (Q00613 whole entry): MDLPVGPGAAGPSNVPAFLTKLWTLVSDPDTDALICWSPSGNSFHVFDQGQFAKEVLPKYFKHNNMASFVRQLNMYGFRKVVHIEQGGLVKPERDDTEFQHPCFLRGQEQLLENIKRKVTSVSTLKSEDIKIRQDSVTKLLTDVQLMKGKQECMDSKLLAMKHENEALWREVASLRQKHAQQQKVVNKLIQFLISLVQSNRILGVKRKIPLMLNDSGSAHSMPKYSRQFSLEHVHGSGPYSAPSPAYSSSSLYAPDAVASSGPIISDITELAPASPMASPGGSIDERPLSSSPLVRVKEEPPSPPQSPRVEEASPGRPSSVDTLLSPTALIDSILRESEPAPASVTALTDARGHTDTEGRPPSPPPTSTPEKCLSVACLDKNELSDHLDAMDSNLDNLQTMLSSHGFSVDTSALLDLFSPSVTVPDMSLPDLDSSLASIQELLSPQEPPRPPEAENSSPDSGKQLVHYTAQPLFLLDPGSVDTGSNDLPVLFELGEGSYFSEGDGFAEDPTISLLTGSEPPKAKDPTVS
# Chain of ELF4 (Q99607 whole entry): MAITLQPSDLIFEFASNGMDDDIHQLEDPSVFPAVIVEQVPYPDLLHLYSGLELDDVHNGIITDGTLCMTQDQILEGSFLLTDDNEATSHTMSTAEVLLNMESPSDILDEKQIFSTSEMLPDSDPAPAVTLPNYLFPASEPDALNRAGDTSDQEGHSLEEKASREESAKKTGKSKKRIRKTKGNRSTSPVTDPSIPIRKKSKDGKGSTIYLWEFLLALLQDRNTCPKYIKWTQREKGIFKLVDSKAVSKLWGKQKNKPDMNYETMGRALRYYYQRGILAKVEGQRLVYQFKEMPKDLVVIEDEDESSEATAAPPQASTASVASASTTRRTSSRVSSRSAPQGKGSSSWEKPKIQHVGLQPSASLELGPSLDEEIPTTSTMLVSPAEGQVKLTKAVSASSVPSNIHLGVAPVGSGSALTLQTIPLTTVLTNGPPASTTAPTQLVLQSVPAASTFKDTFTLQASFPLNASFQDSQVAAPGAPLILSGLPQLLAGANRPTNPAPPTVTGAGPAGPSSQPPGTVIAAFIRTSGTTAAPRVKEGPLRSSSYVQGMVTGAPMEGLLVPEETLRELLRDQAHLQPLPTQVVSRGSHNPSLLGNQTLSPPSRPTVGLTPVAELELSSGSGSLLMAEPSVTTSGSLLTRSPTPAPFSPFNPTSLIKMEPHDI
sequence,measurement,setting,value
AGCTCC,binding signal,FLI1,"1.38 fold enrichment (6-mer frequency, TF over GST control)"
same,binding signal,ELK1,"1.23 fold enrichment (6-mer frequency, TF over GST control)"
same,binding signal,GABPA,"1.32 fold enrichment (6-mer frequency, TF over GST control)"
same,binding signal,ERG,"1.2 fold enrichment (6-mer frequency, TF over GST control)"
same,binding signal,ELF1,"1.28 fold enrichment (6-mer frequency, TF over GST control)"
same,binding signal,EHF,"1.31 fold enrichment (6-mer frequency, TF over GST control)"
same,binding signal,SPI1,"1.25 fold enrichment (6-mer frequency, TF over GST control)"
same,binding signal,SPIB,"1.21 fold enrichment (6-mer frequency, TF over GST control)"
same,binding signal,ELK3,"1.17 fold enrichment (6-mer frequency, TF over GST control)"
same,binding signal,FEV,"1.26 fold enrichment (6-mer frequency, TF over GST control)"
same,binding signal,ETV5,"1.29 fold enrichment (6-mer frequency, TF over GST control)"
same,binding signal,HSF1,"1.22 fold enrichment (6-mer frequency, TF over GST control)"
same,binding signal,SPIC,"1.26 fold enrichment (6-mer frequency, TF over GST control)"
same,binding signal,ELF4,"1.43 fold enrichment (6-mer frequency, TF over GST control)"
same,binding signal,ELK4,"1.16 fold enrichment (6-mer frequency, TF over GST control)"
same,binding signal,ETV2,"1.35 fold enrichment (6-mer frequency, TF over GST control)"
same,binding signal,ELF3,"1.33 fold enrichment (6-mer frequency, TF over GST control)"
same,binding signal,CRX,"1.3 fold enrichment (6-mer frequency, TF over GST control)"
same,binding signal,ETV1,"1.29 fold enrichment (6-mer frequency, TF over GST control)"
